The target in assay [1] is Cytochrome P450 1A2 (Homo sapiens) (UniProt P05177). Nature of the assay: p450-cyp1a2 (AID 410; calls by dose curve; further: potency means the concentration at half of the fitted maximal effect). In outline:
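Read-out is luminescence from luciferin produced by CYP1A2 demethylation of Luciferin-ME (100uM, at Km). Detection reagent stopped the 60 min NADPH-dependent reaction; signals were normalized to 57 uM furafylline.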

The target in assay [2] is Glucocorticoid receptor (Homo sapiens) (UniProt P04150). Nature of the assay: GR-GFP Redistribution (AID 450;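 active means compounds whose dose series gives a full or clear partial fitted curve of increased nuclear translocation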; further: potency means the concentration at half of the fitted maximal effect). As to conditions: U2OS GR-GFP nuclear translocation, laser cytometry, 2 h.
Sequence of Glucocorticoid receptor (Homo sapiens) (P04150 whole entry, looked up, the tested form may be a part): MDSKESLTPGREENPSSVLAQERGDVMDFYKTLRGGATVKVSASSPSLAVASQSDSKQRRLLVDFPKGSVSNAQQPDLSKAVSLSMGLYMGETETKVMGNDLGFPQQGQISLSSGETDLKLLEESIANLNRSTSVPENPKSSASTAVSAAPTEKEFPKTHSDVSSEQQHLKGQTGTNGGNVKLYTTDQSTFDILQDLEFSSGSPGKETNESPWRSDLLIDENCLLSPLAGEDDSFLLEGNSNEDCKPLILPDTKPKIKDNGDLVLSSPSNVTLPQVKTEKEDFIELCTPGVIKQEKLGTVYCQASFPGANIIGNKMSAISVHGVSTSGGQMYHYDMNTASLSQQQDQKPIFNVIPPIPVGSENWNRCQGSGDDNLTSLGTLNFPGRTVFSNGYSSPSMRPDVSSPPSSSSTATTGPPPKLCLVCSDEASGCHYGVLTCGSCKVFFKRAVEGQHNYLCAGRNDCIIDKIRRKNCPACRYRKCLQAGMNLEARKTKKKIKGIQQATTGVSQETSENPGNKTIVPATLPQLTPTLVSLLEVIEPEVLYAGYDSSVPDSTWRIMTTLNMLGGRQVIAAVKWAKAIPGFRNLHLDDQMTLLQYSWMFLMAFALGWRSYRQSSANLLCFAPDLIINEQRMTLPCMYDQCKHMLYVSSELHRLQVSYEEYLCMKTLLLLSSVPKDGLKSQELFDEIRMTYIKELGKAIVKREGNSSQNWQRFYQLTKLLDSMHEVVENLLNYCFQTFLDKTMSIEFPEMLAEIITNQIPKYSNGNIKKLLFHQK
For assay [3] the target is unchanged. Nature of the assay: GR-EFC Redistribution (AID 451; calls by dose curve; further: potency means the concentration at half of the fitted maximal effect). The note with it: CHO-K1 GR-EFC translocation, beta-gal luminescence, 2 h. Put shortly: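 CHO-K1 cells stably expressing nuclear-localized β-gal enzyme acceptor and GR fused C-terminally to the enzyme donor fragment; ligand-driven nuclear translocation restores β-gal by complementation. Compounds titrated up to 46 uM final, 2 h at 37 °C; luminescence read.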

For assay [4], the target named is Mitogen-activated protein kinase 10 (Mus musculus) (UniProt Q61831). Put plainly: JNK3 AlphaScreen Assay (AID 530; active means well fitted curve in either direction with a large enough effect, not every such curve was filed as active;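 further: kinase came from lysate of stimulated human HepG2 cells; signal reports phosphorylation of biotinylated GST-cJun 1-79 at Ser73 with 10 µM ATP; on the % scale 0 is the no-effect control and ±100 the full control effect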). Put shortly: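 Biotinylated GST-cJun(1-79) served as substrate for JNK3 in HepG2 lysates stimulated with IL-1beta and TNF-alpha. ATP was 10 uM final, pH 7.6. Ser73 phosphorylation was quantified by AlphaScreen (680 nm excitation).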
In general terms: Bead proximity is the source of the signal in Alpha formats.

The target of assay [5] is 3',5'-cyclic-AMP phosphodiesterase 4B (Homo sapiens) (UniProt Q07343). Put plainly: qHTS Assay for Inhibitors of PDE-IV (AID 607; active means well fitted activation curve with a large enough effect in the main read-out, with a control signal flat, not every such curve was filed as active; further: % of control where 0% means no effect). In outline: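 HEK293 ACTOne cells with CNG channel (1000/well), endogenous PDE4; membrane potential dye, compounds up to 22.9 uM final. Fluorescence Ex 535/Em 590; RO 20-1724 (100 uM final) as reference.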
Sequence of 3',5'-cyclic-AMP phosphodiesterase 4B (Homo sapiens) (Q07343 whole entry, looked up): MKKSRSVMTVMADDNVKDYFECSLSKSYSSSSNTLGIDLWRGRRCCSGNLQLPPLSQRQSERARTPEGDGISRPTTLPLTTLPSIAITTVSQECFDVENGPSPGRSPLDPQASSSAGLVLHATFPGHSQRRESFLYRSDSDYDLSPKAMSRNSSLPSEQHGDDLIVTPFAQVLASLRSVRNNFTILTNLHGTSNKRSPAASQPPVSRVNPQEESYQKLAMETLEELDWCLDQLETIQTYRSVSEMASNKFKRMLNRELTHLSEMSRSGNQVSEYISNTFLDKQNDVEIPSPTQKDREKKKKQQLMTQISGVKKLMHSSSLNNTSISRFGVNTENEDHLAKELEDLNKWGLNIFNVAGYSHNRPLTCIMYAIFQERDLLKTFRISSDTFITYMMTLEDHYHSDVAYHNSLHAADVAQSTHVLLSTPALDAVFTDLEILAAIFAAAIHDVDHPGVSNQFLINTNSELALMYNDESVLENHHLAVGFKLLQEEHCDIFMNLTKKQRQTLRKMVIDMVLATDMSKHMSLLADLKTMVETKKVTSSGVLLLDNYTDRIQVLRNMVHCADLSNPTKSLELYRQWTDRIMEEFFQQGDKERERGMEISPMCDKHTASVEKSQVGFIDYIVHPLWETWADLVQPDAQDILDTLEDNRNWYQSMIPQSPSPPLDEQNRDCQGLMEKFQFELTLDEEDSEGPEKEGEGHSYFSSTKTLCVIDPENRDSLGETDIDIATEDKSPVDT
A general note: Quantitative high-throughput screening tests each substance at several concentrations.

Assay [6] concerns the target Guanine nucleotide-binding protein G(i) subunit alpha-1 (Homo sapiens) (UniProt P63096). Nature of the assay: qHTS Assay for Inhibitors of RGS12 GoLoco Motif Activity (Green Fluorophore) (AID 879).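 Further: 0% = labeled peptide with Gαi1 and full inhibition = labeled peptide alone without protein; negative values mean loss of peptide binding seen as reduced polarization.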 In outline: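 A drop in FITC polarization marked displacement of the FITC-tagged RGS12 GoLoco peptide (10 nM) from Gαi1 (50 nM). Compounds were incubated 10 min at room temperature in Tris pH 7.5 buffer containing 150 mM NaCl, 0.1 mM GDP and 0.05% NP40; unlabeled peptide titration served as control.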

Assay [7] deals with Cytochrome P450 3A4 (Homo sapiens) (UniProt P08684). Nature of the assay: qHTS Assay for Inhibitors and Substrates of Cytochrome P450 3A4 (AID 884). Further: on the % scale 0 is the no-effect control and ±100 the full control effect; nearly all actives have a fitted effect of over 50% in size. Put shortly: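 Luminescent readout of luciferin produced by CYP3A4 (20 nM) dealkylation of Luciferin-PPXE, 25 uM (its KM). NADPH-driven reaction ran 60 min at RT after 10 min compound preincubation; data scaled to 57 uM ketoconazole as 100% inhibition.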
Sequence of Cytochrome P450 3A4 (Homo sapiens) (P08684 whole entry, looked up): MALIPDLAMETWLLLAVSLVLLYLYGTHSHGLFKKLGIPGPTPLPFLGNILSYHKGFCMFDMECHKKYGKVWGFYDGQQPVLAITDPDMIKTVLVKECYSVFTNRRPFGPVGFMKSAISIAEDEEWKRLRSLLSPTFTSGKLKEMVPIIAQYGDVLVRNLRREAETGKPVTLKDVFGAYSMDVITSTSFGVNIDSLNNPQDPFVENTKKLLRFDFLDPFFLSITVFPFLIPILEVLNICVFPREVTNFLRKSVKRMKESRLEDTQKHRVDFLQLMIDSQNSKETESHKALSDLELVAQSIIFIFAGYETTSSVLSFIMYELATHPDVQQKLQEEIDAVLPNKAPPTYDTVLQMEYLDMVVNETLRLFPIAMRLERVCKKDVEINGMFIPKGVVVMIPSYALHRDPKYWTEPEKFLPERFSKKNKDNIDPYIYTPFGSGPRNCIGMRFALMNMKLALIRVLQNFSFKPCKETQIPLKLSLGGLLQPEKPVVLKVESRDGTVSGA

The target in assay [8] is Pyruvate kinase (Leishmania mexicana) (UniProt Q27686). Put plainly: qHTS Validation Assay for Inhibitors of Leishmania Mexicana Pyruvate Kinase (AID 945).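 Further: 0% = DMSO only neutral control wells.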 Put shortly:
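LmPYK E451W 0.2 nM; 0.5 mM PEP, 0.1 mM ADP, 7 mM MgCl2, 50 mM KCl, imidazole pH 7.2, 0.01% Tween 20, 0.05% BSA; 1 h RT; PKLight luminescence; DMSO-normalized.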

In assay [9] the target is Alpha-galactosidase (Coffea arabica) (UniProt Q42656). Put plainly: Counterscreen for Glucocerebrosidase Inhibitors: qHTS Assay for Coffee Bean alpha-Galactosidase at pH 4.5 (AID 957).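 Further: plate controls were enzyme alone for no effect and no enzyme for full effect.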 In outline: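 Quantitative HTS of compounds (0.7 nM to 77 uM) against coffee bean alpha-galactosidase at pH 4.5, measuring 4-methylumbelliferone fluorescence released from 80 uM substrate.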
Sequence of Alpha-galactosidase (Coffea arabica) (Q42656 whole entry, looked up): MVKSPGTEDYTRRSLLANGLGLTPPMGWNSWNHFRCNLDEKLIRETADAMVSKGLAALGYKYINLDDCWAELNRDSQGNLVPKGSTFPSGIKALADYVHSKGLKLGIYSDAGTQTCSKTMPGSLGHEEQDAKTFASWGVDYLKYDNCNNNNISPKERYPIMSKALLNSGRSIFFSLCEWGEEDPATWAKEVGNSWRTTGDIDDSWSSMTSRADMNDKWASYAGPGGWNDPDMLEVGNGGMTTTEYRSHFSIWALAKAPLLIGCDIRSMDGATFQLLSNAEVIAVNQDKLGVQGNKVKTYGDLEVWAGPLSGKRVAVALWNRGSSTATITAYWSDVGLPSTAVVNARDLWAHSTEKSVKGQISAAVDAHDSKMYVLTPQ
In general terms: Counterscreens check selectivity or assay interference.

For assay [10], the target named is Alpha-galactosidase A (Homo sapiens) (UniProt P06280). Put plainly: Counterscreen for Glucocerebrosidase Inhibitors: qHTS Assay for Human alpha-Galactosidase at pH 4.5 (AID 992). Further: 0% is about no effect. In outline:
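Steps: enzyme (2 nM final), then compound across 0.7 nM to 77 uM, then 80 uM fluorogenic galactopyranoside substrate; incubate 20 min at room temperature; quench at pH 10; measure fluorescence at 365/440 nm.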

The target in assay [11] is Ubiquitin carboxyl-terminal hydrolase 1 (Homo sapiens) (UniProt O94782). Put plainly: Inhibitors of USP1/UAF1: Pilot qHTS (AID 504865).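 Further: rhodamine fluorescence freed from ubiquitin-rhodamine substrate followed over time; top concentration of the series differs between compounds; on the % scale 0 is the no-effect control and ±100 the full control effect; nearly all actives have a fitted effect of over 35% in size.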 Put shortly: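 Deubiquitinase activity followed as kinetic rhodamine fluorescence release from 150 nM Ub-Rho. 1 nM USP1/UAF1 with compound, after 15 min room-temperature preincubation, in HEPES pH 7.8 buffer containing TCEP, EDTA, BSA and Tween-20.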
Sequence of Ubiquitin carboxyl-terminal hydrolase 1 (Homo sapiens) (O94782 whole entry, looked up): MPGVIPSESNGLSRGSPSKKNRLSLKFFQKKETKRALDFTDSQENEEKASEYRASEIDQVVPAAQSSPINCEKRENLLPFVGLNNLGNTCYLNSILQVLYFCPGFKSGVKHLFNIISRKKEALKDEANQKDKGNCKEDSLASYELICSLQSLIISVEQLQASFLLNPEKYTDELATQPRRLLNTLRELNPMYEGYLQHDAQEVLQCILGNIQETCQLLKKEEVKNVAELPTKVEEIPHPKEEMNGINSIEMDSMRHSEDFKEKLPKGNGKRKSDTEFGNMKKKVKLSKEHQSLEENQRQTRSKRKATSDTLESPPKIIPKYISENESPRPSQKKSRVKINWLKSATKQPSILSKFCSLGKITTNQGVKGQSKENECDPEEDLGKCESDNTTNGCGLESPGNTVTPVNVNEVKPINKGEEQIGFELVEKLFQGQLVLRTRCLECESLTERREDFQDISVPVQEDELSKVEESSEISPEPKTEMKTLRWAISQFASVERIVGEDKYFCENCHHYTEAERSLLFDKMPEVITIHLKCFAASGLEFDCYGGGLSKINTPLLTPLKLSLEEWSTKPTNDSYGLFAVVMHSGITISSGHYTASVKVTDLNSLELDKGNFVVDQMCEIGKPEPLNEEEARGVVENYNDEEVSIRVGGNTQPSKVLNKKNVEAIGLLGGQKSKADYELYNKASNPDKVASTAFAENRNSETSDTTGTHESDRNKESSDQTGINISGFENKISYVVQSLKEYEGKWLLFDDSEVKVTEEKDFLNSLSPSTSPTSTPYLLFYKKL

The target of assay [12] is DNA dC->dU-editing enzyme APOBEC-3G (Homo sapiens) (UniProt Q9HC16). Put plainly: qHTS for inhibitors of Vif-A3G interactions: Validation (AID 588379). Further: 0% is about no effect. Put shortly: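 Yellow fluorescence (Ex 488, Em 500-530) of Vif-coexpressing HeLa A3G-eYFP cells, scanned by Acumen cytometer, reports blocked A3G degradation. Cells plated at 700/well overnight at 37 deg C before compound addition, then a further overnight compound incubation at 37 deg C.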
Sequence of DNA dC->dU-editing enzyme APOBEC-3G (Homo sapiens) (Q9HC16 whole entry, looked up): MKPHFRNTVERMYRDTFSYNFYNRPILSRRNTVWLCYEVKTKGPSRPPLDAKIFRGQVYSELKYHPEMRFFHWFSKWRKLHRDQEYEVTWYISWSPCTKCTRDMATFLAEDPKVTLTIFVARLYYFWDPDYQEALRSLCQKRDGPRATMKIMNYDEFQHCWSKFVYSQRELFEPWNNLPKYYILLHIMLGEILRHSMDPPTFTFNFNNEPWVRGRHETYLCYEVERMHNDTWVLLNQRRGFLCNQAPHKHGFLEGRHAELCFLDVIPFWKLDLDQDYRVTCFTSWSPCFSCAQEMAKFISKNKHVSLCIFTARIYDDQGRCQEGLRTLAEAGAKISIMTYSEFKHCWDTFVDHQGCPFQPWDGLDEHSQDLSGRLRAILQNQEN

Assay [13] deals with Zika virus NS2B-NS3 protease. Nature of the assay: Primary screen GU AMC qHTS for Zika virus inhibitors (AID 1347154).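 Further: 0% = no-inhibitor control and -100% = no-enzyme control; nearly all actives have a fitted effect of over 70% in size.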 In outline:
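Unlinked Zika NS2B hydrophilic domain/NS3 protease domain noncovalent complex (25 nM final) in 10 mM Tris-HCl pH 8.0, 0.01% Tween 20, with AMC peptide substrate. Fluorescence (ex 340, em 450 nm) change over 15 min, room temperature; percent inhibition fitted to 4-parameter Hill equation.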

Assay [14] in a line: Primary qHTS for small molecule stabilizers of the endoplasmic reticulum resident proteome: Secreted ER Calcium Modulated Protein (SERCaMP) assay (AID 1508630). Further: on the % scale 0 is the no-effect control and ±100 the full control effect. In outline: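 The SH-SY5Y reporter protocol was run at 3 concentrations up to 38.3 uM (primary) or 11 concentrations (follow-up): 16 h compound, 100 nM thapsigargin for 4 h, then extracellular luciferase luminescence.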

The nature of assay [15]: AP1 Signaling Pathway (AID 357; active means well fitted curve in either direction with a large enough effect, not every such curve was filed as active;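 further: ME-180 reporter cells stimulated with EGF at its EC50 level; on the % scale 0 is the no-effect control and ±100 the full control effect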). Put shortly:
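Titration-series screen for positive or negative modulators of EC50 EGF-induced signaling in ME-180 cells carrying an AP-1-driven beta-lactamase reporter. After 5 hours at 37 degrees Celsius, CCF4 460nm/530nm emission ratio gave %Activity; AC50 values derived.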

Assay [16] can be described thus: NFAT Signaling Pathway (AID 444; active means well fitted curve in either direction with a large enough effect, not every such curve was filed as active;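 further: carbachol stimulus at about its EC50 of 1 µM final; on the % scale 0 is the no-effect control and ±100 the full control effect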). The note with it: Jurkat NFAT-bla M1, carbachol, beta-lactamase ratio, 5 h; at 38 µM (top of the series). Put shortly: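 Jurkat cells carrying an NFAT-driven β-lactamase reporter and co-transfected muscarinic M1 receptor were treated with compound plus carbachol (1 uM final, an EC50 level) for 5 h at 37 °C. CCF4 loading followed for 1 h at RT; 460/530 nm ratio gave %activity.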

Assay [17] is described as follows: Stat Signaling Pathway (AID 446; active means well fitted curve in either direction with a large enough effect, not every such curve was filed as active). In outline: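 Normalization used AC90 stimulation (300 pM IL-6) and AC90 inhibition (125 nM pan-JAK inhibitor at 40 pM IL-6). The underlying signal is SIE-driven beta-lactamase in ME-180 cells after 5 h IL-6 exposure with compound.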
The target of assay [18] is Cytochrome P450 3A4 (Homo sapiens) (UniProt P08684). Nature of the assay: qHTS Assay for Activators of Cytochrome P450 3A4 (AID 885). Further: potency means the concentration at half of the fitted maximal effect; nearly all actives have a fitted effect of over 65% in size. In outline: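 Human CYP3A4 dealkylates Luciferin-PPXE to luciferin, which luciferase detection converts to light. Substrate was at its KM (25uM), buffer 200mM KPO4, reaction 60 min at RT.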
In assay [19] the target is Cytochrome P450 2D6 (Homo sapiens) (UniProt P10635). Nature of the assay: qHTS Assay for Inhibitors and Substrates of Cytochrome P450 2D6 (AID 891). Further: potency means the concentration at half of the fitted maximal effect; nearly all actives have a fitted effect of over 60% in size. Put shortly:
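Luminescent read-out of luciferin formed by 5 nM human CYP2D6 demethylating 30 uM Luciferin-ME EGE (Km level) over 60 min at room temperature after NADPH regeneration addition. Data normalized to full inhibition by 1.43 uM quinidine.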

SMILES strings stand for the structures. Results filed as inconclusive are left out. Active and inactive are the calls of the source. Unless noted, the call rests on the fitted dose curve; in most records, active means well fitted curve in the direction sought with a large enough effect; inconclusive means small, poorly fitted or top-dose-only effect, or another doubt; inactive means no such curve, though single readings can be large; an effect the other way counts as inactive or inconclusive.

Sequence of Alpha-galactosidase A (Homo sapiens) (P06280 whole entry, looked up): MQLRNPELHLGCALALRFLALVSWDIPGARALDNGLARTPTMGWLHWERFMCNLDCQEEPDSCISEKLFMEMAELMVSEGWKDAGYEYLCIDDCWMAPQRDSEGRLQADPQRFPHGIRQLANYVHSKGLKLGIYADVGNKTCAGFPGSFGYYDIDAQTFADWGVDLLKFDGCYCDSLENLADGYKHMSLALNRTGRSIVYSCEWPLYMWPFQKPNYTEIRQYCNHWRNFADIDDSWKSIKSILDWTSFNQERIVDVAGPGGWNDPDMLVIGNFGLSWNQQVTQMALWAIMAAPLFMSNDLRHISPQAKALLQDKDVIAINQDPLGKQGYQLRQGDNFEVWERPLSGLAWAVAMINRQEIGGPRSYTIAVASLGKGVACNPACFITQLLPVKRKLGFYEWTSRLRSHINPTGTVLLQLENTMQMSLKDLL
Sequence of Guanine nucleotide-binding protein G(i) subunit alpha-1 (Homo sapiens) (P63096 whole entry, looked up): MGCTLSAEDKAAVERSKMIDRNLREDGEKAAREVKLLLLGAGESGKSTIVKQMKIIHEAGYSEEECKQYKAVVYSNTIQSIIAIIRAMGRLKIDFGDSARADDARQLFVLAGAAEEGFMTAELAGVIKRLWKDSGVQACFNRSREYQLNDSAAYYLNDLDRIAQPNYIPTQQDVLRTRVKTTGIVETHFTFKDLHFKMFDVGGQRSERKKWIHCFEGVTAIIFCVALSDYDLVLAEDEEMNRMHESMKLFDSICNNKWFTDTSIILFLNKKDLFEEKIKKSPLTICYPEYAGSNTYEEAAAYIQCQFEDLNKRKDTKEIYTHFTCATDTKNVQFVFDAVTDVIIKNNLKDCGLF
Sequence of Pyruvate kinase (Leishmania mexicana) (Q27686 2-499 E452W): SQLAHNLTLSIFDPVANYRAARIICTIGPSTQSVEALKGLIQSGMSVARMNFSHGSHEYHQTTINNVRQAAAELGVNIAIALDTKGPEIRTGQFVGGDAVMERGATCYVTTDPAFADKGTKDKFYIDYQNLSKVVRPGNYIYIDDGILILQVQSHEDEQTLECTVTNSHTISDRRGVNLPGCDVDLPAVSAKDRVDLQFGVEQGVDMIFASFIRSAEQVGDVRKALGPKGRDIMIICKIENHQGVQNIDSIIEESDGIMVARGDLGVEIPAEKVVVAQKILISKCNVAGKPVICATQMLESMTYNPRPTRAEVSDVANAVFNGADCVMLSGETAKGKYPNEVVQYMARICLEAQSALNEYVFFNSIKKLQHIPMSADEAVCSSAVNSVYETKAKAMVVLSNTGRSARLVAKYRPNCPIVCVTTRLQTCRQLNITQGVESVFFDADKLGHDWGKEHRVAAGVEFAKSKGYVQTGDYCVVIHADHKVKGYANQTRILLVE

On to `C=C(C)[C@H]1CN[C@H](C(=O)O)[C@@H]1CC(=O)O`, for which the Potency entry in assay [1], in [5], in assay [7], in assay [11], in assay [12] and in [13] was “inactive” throughout. Besides, in [14], the Potency result is “inactive”. Further, the Potency in assay [2] and in assay [3] was > 46 µM (inactive) each time. The molecule was classed as inactive in assay [4], in assay [6], in assay [8], in [9] and in [10].
As for `C[C@H](N)Cc1c[nH]c2ccc(O)cc12`, the outcome in assay [15], in assay [17], in assay [6], in assay [8], in assay [9] and in assay [10] was inactive. The activity change, negative = inhibition in assay [16] is 3.63% (inactive). For the same molecule, in assay [3], the Potency is > 46 µM (inactive). The Potency result in [5], in assay [12], in assay [13] and in assay [14] was “inactive” in each case.
For the molecule `C/C(=C\[C@@H](N)C(=O)O)CP(=O)(O)O`, the Potency in assay [2] and in assay [3] was > 46 µM (inactive) in each case. In addition, the Potency entry in assay [11], in assay [12], in assay [13] and in assay [14] was “inactive” in each case.
Regarding `CN(C(=O)Cc1ccc(Cl)c(Cl)c1)[C@H](CN1CCCC1)c1cccc(N=C=S)c1`, the Potency in assay [3] is > 46 µM (inactive). Moreover, the outcome in assay [4] was inactive. The Potency entry in assay [5], in [12], in assay [13] and in assay [14] was “inactive” throughout.
Regarding `C#CCN1C(C)=C(C(=O)CCO)[C@@H](c2cccc(-n3oo3)c2)C(C(=O)OC)=C1C`, the Potency in assay [2] and in assay [3] was > 46 µM (inactive) throughout. Further, the Potency entry in assay [12], in assay [13] and in assay [14] was “inactive” in each case.
As to `O=C1CC[C@@]2(O)[C@H]3Cc4ccc(O)c5c4[C@@]2(CCN3CC2CC2)[C@@H]1O5`, the result in assay [15], in assay [17], in assay [6], in [8], in [9] and in assay [10] was inactive. In addition, in [16], the activity change, negative = inhibition was 8.31% (inactive). Further, the Potency entry in assay [5], in [11], in assay [12], in assay [13] and in assay [14] was “inactive” in each case.
`NC[C@H](CP(=O)(O)O)c1ccc(Cl)cc1`: the molecule was classed as inactive in [15], in assay [17], in assay [6], in [8], in [9] and in [10]. The activity change, negative = inhibition in assay [16] was 3.15% (inactive). The Potency in assay [2] and in assay [3] was > 46 µM (inactive) in each case. In addition, the Potency entry in [5], in [7], in assay [12], in assay [13] and in assay [14] was “inactive” throughout.
Take `C/C(=C\C=C/[C@@H](C)C(=O)O)[C@H]1CN[C@H](C(=O)O)[C@@H]1CC(=O)O`: the Potency in assay [2] and in assay [3] was > 46 µM (inactive) each time. The Potency result in assay [11], in assay [12], in assay [13] and in assay [14] was “inactive” throughout.
For `CC1=C(O)C(=O)[C@H]2O[C@@H]2C1=O`, the Potency in assay [2] and in assay [3] was > 46 µM (inactive) each time. In [4], the outcome was inactive. Besides, the Potency entry in [5], in assay [11], in assay [13] and in assay [14] was “inactive” in each case.
Turning to `c1ccc(CCCCN2CCC(c3ccccc3)CC2)cc1`, the Potency in [1] was 15.8 µM (active); in assay [2], > 46 µM (inactive); in [3], > 46 µM (inactive); in assay [18], 31.6 µM (active); in assay [19], 0.0398 µM (active). For the same molecule, the call in assay [4] was inactive. The Potency entry in [7], in [12], in [13] and in assay [14] was “inactive” in each case.

Values taken from PubChem BioAssay (NCATS).
